Compound activity from PubChem.
Nrf2 activator: qHTS of Nrf2 Activators; AREc32 ARE-luciferase reporter (MCF7-derived line), luminescence, 24 h; Potency, µM (titrated, usually from 46.1 µM), for the others: at the top dose activation, hits mostly activators; actives 0.31% (n = 410,000); AID 624171, 2012; note: potency is the fitted concentration of half-maximal effect; % of control where 0% means no effect; nearly all actives have a fitted effect of over 65% in size
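Reporter line AREc32 (ARE-Fluc), seeded overnight in OPTI-MEM with 5% FBS; compound pin-transferred, 24 hr at 37 deg C, 5% CO2; luminescent read-out.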
Nrf2 inh: Nrf2 qHTS screen for inhibitors; Potency, µM (doses to about 46 µM), without a hit: at the top dose activity change, negative = inhibition, actives largely listed as inhibitors; actives 2.1% (n = 360,000); A549 ARE-Fluc reporter, luciferase luminescence, 18-24 h; AID 504444, 2011; note: potency is the fitted concentration of half-maximal effect; % is set by controls: 0 for no effect and ±100 for the full control effect; nearly all actives have a fitted effect of over 60% in size
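Nrf2 activity is the BugLite luminescence, read 15 min after reagent at room temperature, following CellTiter-Fluor cytotoxicity readout (30 min, 37C). Compound titrations were applied for 18-24 h to 5000 A549 ARE_Fluc cells/well in 5% FBS OPTI-MEM.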
miR-21 reporter: qHTS Assay for Modulators of miRNAs and/orActivators of miR-21; Potency, µM (highest dose often 38.3 µM), for the others: at the highest dose activity change, positive = activation, hits mostly activators; AID 2288, 2010; 340,000 tested, under 10 active; HeLa miR-21 FLuc reporter, luciferase, 48 h;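 note: % of control where 0% means no effect; miR-21 action dims this reporter so a rising signal means less miR-21 action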
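HeLa miR-21-FLuc reporter line, endogenous miR-21; 2000 cells/well in DMEM/10% FBS; compound titration up to ~40uM final, 48 h, 37 degree Celsius; luciferase detection reagent, 15 min lysis, CCD luminescence.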
A549 viability: Nrf2 qHTS screen for inhibitors: counterscreen for cytotoxicity | A549 ARE-Fluc cells, CellTiter-Fluor viability, 18-24 h | Potency, µM (doses to about 46 µM), without a hit: at the highest dose activity change, negative = cytotoxicity, most hits filed as inhibitors | actives 0.16% (n = 390,000) | AID 504648, 2011; note: potency is the fitted concentration of half-maximal effect; % is set by controls: 0 for no effect and ±100 for the full control effect
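A549 ARE_Fluc cells in 5% FBS OPTI-MEM were exposed to compounds in concentration-response for 18-24 h at 37 deg C. Viability was read by CellTiter-Fluor fluorescence (Ex 405/Em 525) after 30 min, before the luciferase read.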
Mito fusion yeast: qHTS Assay for Small Molecule Inhibitors of Mitochondrial Division or Activators of Mitochondrial Fusion; AID 485298, 2010; actives 0.23% (n = 320,000); Potency, µM (highest dose often 46.1 µM), without a hit: at the top dose growth rescue (activation), actives largely listed as activators; S. cerevisiae fusion-defective mutant growth rescue, CellTiterGlo 48 h; note: potency is the fitted concentration of half-maximal effect; % of control where 0% means no effect; nearly all actives have a fitted effect of over 45% in size
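S. cerevisiae fusion-defective temperature-sensitive mutants (e.g. fzo1-1, mgm1-5) grown 48 h at 37C in YPEG (ethanol/glycerol non-fermentable) medium with 23 nl compound per well; growth rescue read as CellTiterGlo luminescence.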
Active calls of the source: *; ? = inconclusive; . = no result shown; [ ] = dose if it differs, or a comment. Shown are actives, neighbours in structure and some others; about 2.3% of the full set was active somewhere. Calls come from the whole dose curve; as a rule, active = well fitted curve in the direction sought with a large enough effect; inconclusive = small, poorly fitted or top-dose-only effect, or another doubt; inactive = no such curve, though single readings can be large; an effect the other way counts as inactive or inconclusive.

SMILES	Nrf2 activator	Nrf2 inh	miR-21 reporter	A549 viability	Mito fusion yeast
COc1cccc(N2C(=O)c3ccccc3C2=O)n1	.	4%	.	6%	.
Cn1c(NC(=O)c2cccs2)cc(=O)n(C)c1=O	10%	10%	-6%	-4%	-2%
COc1ccc(NC(=O)c2ncn(-c3ccccc3)n2)cc1Cl	3%	27%	-55%	-1%	.
CCCCCn1c(Sc2nc3ccccc3s2)nc2c1c(=O)[nH]c(=O)n2C	8%	16µM*	-9%	-10%	25%
CCOC(=O)c1c(C)[nH]c(C(=O)OC(C)C(=O)Nc2ccccc2OC)c1C (stereo not drawn)	4%	15µM*	14%	-5%	4%
CC(=O)c1c(C)[nH]c(C(=O)OCC(=O)N2CCN(S(=O)(=O)c3ccc(C)cc3)CC2)c1C	0%	16µM*	.	-4%	-4%
CN1CCCN=C1/C=C/c1cccs1	0%	3%	-1%	2%	-1%
O=[S+]1([O-])N=C(Oc2cccnc2)c2ccccc21	.	11%	.	-2%	.
Cc1cc2c(s1)c1cnn(Cc3ccc(F)c(C)c3)c(=O)c1n2C	.	8%	.	0%	.
CCn1cc(C(=O)N2CCN(c3cc(Cl)ccc3C)CC2)c(=O)c2cc(S(=O)(=O)N3CCOCC3)ccc21	-1%	21µM*	27%	-12%	.
Fc1ccc(CSc2ccc3nnc(-c4cccnc4)n3n2)cc1	0%	9.2µM*	1%	-1%	6%
COc1ccc2oc(=O)c(-c3csc(Nc4ccc(O)cc4)n3)cc2c1	11%	-10%	-44%	-22%	16µM*
CCc1cccc(CC)c1N(COC)C(=O)Cn1c(C)nc2ccccc21	-4%	?	-1%	-30%	.
Cn1c(=O)n(C)c2cc([N+](=O)[O-])c(N3CCN(C(=O)c4cccc(F)c4)CC3)cc21	6%	9.2µM*	13%	-10%	4%
C=CC[C@@H](CC(=O)N(CCO)Cc1ccccc1)C(=O)N[C@@H](COC(=O)[C@@H](CC=C)Cc1ccc(F)cc1)Cc1ccccc1	-5%	23µM*	.	?	.
CCOC(=O)N1CCN(C(=O)c2ccc3c(c2)N(Cc2cccc(Cl)c2)C(=O)c2ccccc2S3=O)CC1 (stereo not drawn)	0%	21µM*	13%	?	-5%
Nc1c(S(=O)(=O)c2cccs2)c2nc3ccccc3nc2n1/N=C/c1cccc(O)c1	-1%	26µM*	?	?	13%
Cc1cc(NS(=O)(=O)c2ccc3c(c2)CCC(=O)N3)ccc1F	.	?	.	-3%	.
Cc1cc2c(s1)c1cnn(Cc3ccc(F)cc3Cl)c(=O)c1n2C	.	4%	.	0%	.
Cc1cc2c(s1)c1cnn(Cc3ccc(Br)cc3)c(=O)c1n2C	.	11%	.	-4%	.
CCOc1ccc(C2C(=O)N(C3CCCCCC3)CC(=O)N2Cc2ccc(C)cc2)cc1OC (stereo not drawn)	1%	.	-7%	9%	.
CCc1ccc(-n2c(=O)c3cccnc3n2CC(=O)Nc2cc(OC)ccc2OC)cc1	-1%	10%	-3%	6%	.
Cc1nc([N+](=O)[O-])c(Br)n1Cc1ccccc1	10µM*	?	27%	-7%	-15%
Cc1ccc(-c2csc(NC(=O)c3cccc(C)c3)c2C(=O)O)cc1	-1%	7.3µM*	.	-18%	.
CCOc1ccccc1CNC(=O)Cn1nc(C)c2c(C)n(-c3ccc(C)cc3)nc2c1=O	9%	9.2µM*	18%	1%	5%
Cc1ccc(CS(=O)(=O)c2cn(CC(=O)N(C)c3ccccc3)c3ccccc23)cc1	6%	?	13%	-6%	.
CC(C)Cn1c(N)c(C(=O)CSc2nc3ncc(Cl)cc3[nH]2)c(=O)n(C)c1=O	4%	12µM*	.	?	1%
CCn1nnnc1NCc1ccc(OCc2ccc(F)cc2Cl)c(OC)c1	0%	21µM*	-7%	-7%	-2%
NC(=O)c1c(NC(NC(=O)c2ccco2)C(=O)c2ccc(Cl)cc2)sc2c1CCCC2 (stereo not drawn)	15%	?	-12%	?	7%
